# Laboratory results taken from PubChem BioAssay (NCI).
# Compounds without any hit were thinned out: in the full panel of roughly 83,000, 20% have a hit.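 Compound tested at a single concentration for 48 hours in 96-well plates; a percent growth value below 10 was scored as active.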 Calls of active or inactive are those of the source.
# System: A549/ATCC NSCLC
# Assay: NCI-60 one-dose screen, 48 h (100 = growth as untreated, 0 = no growth, -100 = all killed)
# Settings: 10 µM
# Description: Growth inhibition of the A549/ATCC human Non-Small Cell Lung tumor cell line is measured as a screen for anti-cancer activity. Cells are grown in 96 well plates and exposed to the test compound for 48 hours. Compounds are tested at a single concentration, which is 10^-5 M for most compounds. The reported endpoint is percent growth (GI% or GIPRCNT), where numbers from 0 - 100% represent growth inhibition, and numbers from -100% - 0 represent cell death. For example, a value of 40 represents 60% growth inhibition. A value of 0 means no net growth occurred over the course of the experiment. A value of -40 indicates 40% of cells at the beginning of the experiment died by the end of the experiment. A value of -100 means all cells are dead at the end of the experiment.
# NCI-60 Human Tumor Cell Lines Screen was performed using the standard one-dose NCI protocol, which is described in more detail at https://dtp.cancer.gov/discovery_development/nci-60/default.htm.
# Compounds with GIPRCNT values below 10 were considered active. Activity score was based on GIPRCNT using the following formula: […]
# Score is 0 for GIPRCNT values of 100 or above, 50 for GIPRCNT values of 0, and 100 for GIPRCNT values of -100.
row,Structure (SMILES),growth
1,N#CCC1CCCC1,101% (inactive)
2,COc1cccc2c1C(=O)c1c(O)c3c(c(O)c1C2=O)C[C@@](O)(C(=O)COC(=O)c1cccnc1)C[C@@H]3OC1CC(N)C(O)C(C)O1 (stereo not given in full),-0.944% (active)
3,O=C1/C(=C/c2ccc(O)cc2)Oc2ccc(Cl)cc21,79.7% (inactive)
4,COc1ccc(-c2cc(=O)n(-c3nc4ccccc4[nH]3)[nH]2)cc1OC,59% (inactive)
5,CN(C)CCCN1c2ccccc2Sc2ccc(C(F)(F)F)cc21,53.3% (inactive)
6,O=C(O)CCCN1C(=O)NC2(C1=O)c1ccccc1-c1ccccc12,90.2% (inactive)
7,O=C1/C(=C/c2cccs2)CCC/C1=C\c1cccs1,88.4% (inactive)
8,CCOC(=O)c1cc2c(n1Cc1ccccc1)-c1oncc1CC2,89.1% (inactive)
9,COc1cc(CSc2nc3ccc(C)cc3c(=O)n2Cc2ccccc2)cc(OC)c1OC,40% (inactive)
10,COc1ccc(-c2[nH]ncc2-c2cc(OC)c(OC)c(OC)c2)cc1,18% (inactive)
11,COc1ccccc1NC1=C(N2CCCCC2)C(=O)c2ccccc2C1=O,74.4% (inactive)
12,C[N+]1(CC2CO2)CCCCCC1 (stereo not given),107% (inactive)
13,Cc1cc(C)c(C(=O)OC(C)CNC2CCCCC2)c(C)c1 (stereo not given),102% (inactive)
14,CCCc1c(CC)c(=N)c2ccccc2n1C,50.4% (inactive)
15,COc1ccccc1S(=O)(=O)Nc1ccc2c(c1)CN(C)C(=O)N2,50.5% (inactive)
16,COc1cccc(-c2nnc(COc3ccc(-c4nc5ccccc5[nH]4)cc3OC)o2)c1,97.1% (inactive)
17,O=C(NNC(=O)c1ccncc1)Nc1ccc([N+](=O)[O-])cc1,106% (inactive)
18,CCn1nc(-c2ccc(C(=O)OC)cc2)nc2c(=O)n(C)c(=O)nc1-2,35.8% (inactive)
19,COC(=O)c1cnc2c(c1)Oc1ccccc1-c1ccnn1-2,86.3% (inactive)
20,CC(C)(C)c1ccc(OCCCCCCN2CCNCC2)cc1,55.1% (inactive)

row,Structure (SMILES),growth
1,COc1ccc(C(=O)/C=C/c2cc(-c3ccc(OC)c(OC)c3)n[nH]2)cc1OC,-12.8% (active)
2,CC(C)(C)CC(C)(C)c1ccc(O)c(Cc2ccc(Cl)cc2Cl)c1,-88.5% (active)
3,S=C(Cc1ccc(-c2ccccc2)cc1)N1CCOCC1,90.9% (inactive)
4,O=C1/C(=C/c2ccc([N+](=O)[O-])s2)Oc2ccc(Cl)cc21,-26.5% (active)
5,O=C(NC1CCN(Cc2ccccc2)CC1)c1cc(-c2ccncc2)nc2ccc(Cl)cc12,6.48% (active)
6,O=C(N/N=c1/ccoc2cccnc12)N1CCN(c2ncccn2)CC1,17.6% (inactive)
7,CNC(=O)c1cc(Oc2ccc(NC(=O)Nc3ccc(Cl)c(C(C)(C)C)c3)c(F)c2)ccn1,37.4% (inactive)
8,O=C(Nc1cccc(C(F)(F)F)c1)C(Cl)Cl,98% (inactive)
9,CCOC(=O)c1ccc(N(C=O)CCC(=O)CCl)cc1,12.3% (inactive)
10,Cc1ccc([P+](Cc2ccccc2)(c2ccccc2)c2ccccc2)cc1,18.1% (inactive)
11,CC(Oc1ccc(Cl)cc1)c1ccccc1 (stereo not given),102% (inactive)
12,O=[N+]([O-])c1ccc(Br)o1,104% (inactive)
13,CC(C)C[C@H](NC(=O)CCn1ccc2ccccc2c1=O)B(O)O,58% (inactive)
14,COc1cc(/C=C/C(=O)c2cc(-c3ccc(F)cc3)ccc2O)cc(OC)c1OC,83.5% (inactive)
15,COc1cccc(C(=O)NNc2nc(N3CCN(C4CCCCC4)CC3)nc(N3CCN(C(c4ccccc4)c4ccccc4)CC3)n2)c1,35.8% (inactive)
16,COc1ccc(-c2cc(/C=C3\C(=O)Nc4cc(Cl)ccc43)[nH]n2)cc1,44% (inactive)
17,CC(=O)OCC(COC(C)=O)(COC(C)=O)COC(C)=O,111% (inactive)
18,Oc1ccc(Cn2cc3c(c2-c2ccccc2)CCc2cnoc2-3)cc1,84.1% (inactive)
19,Nc1cc2c(cc1Cl)-c1ccc(Cl)cc1C2=O,85.7% (inactive)
20,O=C(Nc1ccc(CN2CCOCC2)cc1)c1ccc(-c2cc(Cl)ccc2Cl)o1,57.3% (inactive)
